Reference: PubChem BioAssay (NCATS)
Several values for one entry are separate records, joined by “and”; a condition that tells them apart may be missing. Equal values may be shown once. Inconclusive results are not listed. The source holds several records for some structures; these can differ, active in one and inactive in another. Activity calls are given as the source filed them. Unless noted, calls come from the whole dose curve; as a rule, active = well fitted curve in the direction sought with a large enough effect; inconclusive = small, poorly fitted or top-dose-only effect, or another doubt; inactive = no such curve, though single readings can be large; an effect the other way counts as inactive or inconclusive.

Experiments:
Tov112D = experiment: Primary qHTS to identify gynecologic anti-cancer compounds using libraries of approved drugs and bioactive compounds (AID 1345084); conditions: Gynecologic cancer cell panel viability, ATPlite luminescence, 48 h; series mostly up to 57.5 µM; note: nearly all actives have a fitted effect of over 55% in size; note: potency is the fitted concentration of half-maximal effect
Summary of the method: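 Five-point cytotoxicity, 48 h drug exposure at 37 C, 5% CO2, on cells seeded 16 h beforehand. ATP content read by ATPlite luminescence.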

[1] = Drug repurposing screens with cells derived from glioblastoma tumor samples (AID 1345199); conditions: GBM patient neurospheres viability, ATP luminescence, 48 h; note: nearly all actives have a fitted effect of over 40% in size; note: potency is the fitted concentration of half-maximal effect; for activity, negative = cell killing: % is set by controls: 0 for no effect and ±100 for the full control effect
Summary of the method: (§1)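 Four patient lines of CD133+ GBM neurospheres were screened at several concentrations; hits were retested in those lines plus three slower-growing GBM lines, using 48-hour treatment and ATP-based viability.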

astro = experiment: as above; conditions: viability, ATP luminescence, 48 h; series mostly up to 45.9 µM
Summary of the method: as §1

[2] = biological target: Nuclear receptor subfamily 1 group I member 2 (Rattus norvegicus) (UniProt Q9R1A7); experiment: qHTS assay for small molecule activators of the rat pregnane X receptor (rPXR) signaling pathway (AID 651751; call rule not given here; note: 0% is about no effect); conditions: rPXR reporter cells, luciferase (One-Glo), 24 h
[3] = qHTS assay for small molecule activators of the human pregnane X receptor (PXR) signaling pathway (AID 720659; call rule not given here; note: 0% is about no effect); conditions: DPX-2 HepG2 CYP3A4-luciferase, 24 h; series mostly up to 92.3 µM
[4] = qHTS assay to identify inhibitors of the type 1 interferon - major histocompatibility complex class I in skeletal muscle: Counter screen cell viability and HiBit confirmation (AID 1347412); conditions: iHSKM muscle cells + IFN-b, HiBiT or CellTiter-Glo, 24 h; Potency: HiBiT; Viability, at 45.9 µM (top of the series); note: nearly all actives have a fitted effect of over 60% in size; note: potency is the fitted concentration of half-maximal effect
Summary of the method: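 HLA-B*08:01–HiBiT knock-in immortalized human myoblasts (C25cl48) stimulated with 4.0 ng/ml human IFN-beta and dosed with compound in a 12-point 1:3 titration (top final 46 uM). After 24 hrs at 37 C, HiBiT lytic luminescence or CellTiter Glo ATP read out.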

[5] = at 45.9 µM (top of the series), tumour line B
[6] = at 45.9 µM (top of the series), tumour line D
[7] = at 46 µM (top of the series), tumour line A
[8] = at 46.1 µM (top of the series), tumour line C

Nuclear receptor subfamily 1 group I member 2 (Rattus norvegicus), sequence (Q9R1A7 whole entry, looked up): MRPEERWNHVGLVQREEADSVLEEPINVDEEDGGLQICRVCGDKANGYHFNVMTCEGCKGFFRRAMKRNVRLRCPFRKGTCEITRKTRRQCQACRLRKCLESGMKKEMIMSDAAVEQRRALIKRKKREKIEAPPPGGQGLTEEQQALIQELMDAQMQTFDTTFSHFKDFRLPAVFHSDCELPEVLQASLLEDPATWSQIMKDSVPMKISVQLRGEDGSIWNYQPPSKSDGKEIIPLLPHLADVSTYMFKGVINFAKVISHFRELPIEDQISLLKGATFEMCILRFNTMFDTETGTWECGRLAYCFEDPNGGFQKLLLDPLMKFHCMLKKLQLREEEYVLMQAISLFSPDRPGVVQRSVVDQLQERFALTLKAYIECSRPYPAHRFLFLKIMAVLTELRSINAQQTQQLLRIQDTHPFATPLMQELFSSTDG

CC(C)(C)NCC(O)c1ccc(O)c(CO)c1 (stereo not given)
inactive: Potency (Tov112D) | activity, negative = cell killing [1, 5] -3.69% | activity, negative = cell killing [1, 6] -16.6% | activity, negative = cell killing [1, 7] -18.1% | activity, negative = cell killing [1, 8] -6.46% | Potency (astro)

CC(c1cc2ccccc2s1)N(O)C(N)=O (stereo not given)
inactive: Potency (Tov112D) | activity, negative = cell killing [1, 5] -3.78% | activity, negative = cell killing [1, 6] -20.5% | activity, negative = cell killing [1, 7] -18.2% | activity, negative = cell killing [1, 8] -18.9% | Potency (astro)

Cc1cn[nH]c1
inactive: Potency (Tov112D) | activity, negative = cell killing [1, 5] 0.573% | activity, negative = cell killing [1, 6] -5.07% | activity, negative = cell killing [1, 7] -17.3% | activity, negative = cell killing [1, 8] -3.17% | Potency (astro)

Cc1[nH]c(=O)c(C#N)cc1-c1ccncc1
inactive: Potency (Tov112D) | activity, negative = cell killing [1, 5] -10.7% | activity, negative = cell killing [1, 6] 4.86% | activity, negative = cell killing [1, 7] -23.5% | activity, negative = cell killing [1, 8] 2.71% | activity, negative = cell killing ([1]; at 91.6 µM (top of the series), tumour line B) -14.8% | activity, negative = cell killing ([1]; at 91.6 µM (top of the series), tumour line D) 7.24% | activity, negative = cell killing ([1]; at 99.2 µM (top of the series), tumour line C) -28.5% | Potency (astro) | max response [2] 2.46%

O=NN(CCCl)C(=O)NCCCl
inactive: Potency (Tov112D) | activity, negative = cell killing [1, 5] -7.98% | activity, negative = cell killing [1, 6] -22.2% | activity, negative = cell killing [1, 7] -13.2% | activity, negative = cell killing [1, 8] -21% | Potency (astro) | max response [2] -1.45%

O=C(c1cc(Cc2n[nH]c(=O)c3ccccc23)ccc1F)N1CCN(C(=O)C2CC2)CC1
inactive: Potency (Tov112D)

Clc1cccc(Cl)c1NC1=NCCN1
inactive: Potency (Tov112D) | activity, negative = cell killing [1, 5] 5.06% | activity, negative = cell killing [1, 6] -7.27% | activity, negative = cell killing [1, 7] -29.3% | activity, negative = cell killing [1, 8] 0.125% | Potency (astro)

Nc1ccc(S(=O)(=O)Nc2ccnn2-c2ccccc2)cc1
inactive: Potency (Tov112D) | activity, negative = cell killing ([1]; at 20 µM (top of the series), tumour line C) -5.82% | activity, negative = cell killing ([1]; at 21.2 µM (top of the series), tumour line B) -5.49% | activity, negative = cell killing ([1]; at 21.2 µM (top of the series), tumour line D) -1.62% | activity, negative = cell killing ([1]; at 21.3 µM (top of the series), tumour line A) -21.3% | Potency (astro)

Cc1ccc(-n2nc(C(C)(C)C)cc2NC(=O)Nc2ccc(OCCN3CCOCC3)c3ccccc23)cc1
inactive: Potency (Tov112D) | activity, negative = cell killing [1, 5] 12.9% | activity, negative = cell killing [1, 6] -19.4% | activity, negative = cell killing [1, 8] -25.6%

CCCc1nc2c(C)cc(-c3nc4ccccc4n3C)cc2n1Cc1ccc(-c2ccccc2C(=O)O)cc1
inactive: Potency (Tov112D) | activity, negative = cell killing [1, 5] -13.6% | activity, negative = cell killing [1, 6] -10.2% | activity, negative = cell killing [1, 7] -16.9% | activity, negative = cell killing [1, 8] -10.7% | Potency (astro)

NCCc1ccc(O)c(O)c1
inactive: Potency (Tov112D) | activity, negative = cell killing [1, 5] -2.97% | activity, negative = cell killing [1, 6] 1.17% | activity, negative = cell killing [1, 7] -12.4% | activity, negative = cell killing [1, 8] 13.2% | Potency (astro)

Clc1ccc(Nc2nnc(Cc3ccncc3)c3ccccc23)cc1
active: Potency ([1]; tumour line A) 12.6 µM and 7.08 µM
inactive: Potency (Tov112D) | activity, negative = cell killing [1, 5] -12.8% and 0.35% | activity, negative = cell killing [1, 8] -11.6% and 1.14%

S=C(NCc1ccc2c(c1)OCO2)N1CCN(c2ncnc3c2oc2ccccc23)CC1
inactive: Potency (Tov112D)

CC(C)(Sc1ccc(CCN(CCCCC2CCCCC2)C(=O)NC2CCCCC2)cc1)C(=O)O
inactive: Potency (Tov112D) | max response [2] -3.94% | outcome [3]

Nc1nc2[nH]cc(CCc3ccc(C(=O)N[C@@H](CCC(=O)O)C(=O)O)cc3)c2c(=O)[nH]1
active: Potency ([1]; tumour line A) 251 nM
inactive: activity, negative = cell killing [1, 5] -23.6% | activity, negative = cell killing [1, 6] -14.3% | Potency (astro)

C1COC(NC(C2CC2)C2CC2)=N1
inactive: Potency (Tov112D) | activity, negative = cell killing [1, 5] -27.8% | activity, negative = cell killing [1, 8] -23.7% | Potency (astro)

COc1c(Cl)cc2c([nH]c3cnccc32)c1NC(=O)c1cccnc1C
inactive: Potency (Tov112D) | Potency [4]

CCc1cc(Nc2nccc(-c3c(-c4ccc(OC)c(C(=O)Nc5c(F)cccc5F)c4)nc4ccccn34)n2)c(OC)cc1N1CCC(N2CCN(S(C)(=O)=O)CC2)CC1
inactive: Potency (Tov112D) | Potency [4]

NC(=O)c1cnccn1
inactive: Potency (Tov112D) | Potency (astro) | max response [2] -0.614% and 3.04% | outcome [3]

CC[C@@H](C)[C@H](NC(=O)[C@H](CC1CCCCC1)NC(=O)c1ccno1)C(=O)N1CCC2(CCc3ccccc32)CC1
inactive: Potency (Tov112D) | Potency [4]

CS(=O)(=O)c1cccc(CNc2nc(Nc3ccc4c(c3)CCC(=O)N4)ncc2C(F)(F)F)c1
active: Potency [4] 11.1 µM
inactive: Potency (Tov112D)

Cc1oncc1C(=O)Nc1ccc(C(F)(F)F)cc1
active: Potency (Tov112D) 20 µM | Potency (astro) 10 µM

CCN(CC)CCCC(C)Nc1ccnc2cc(Cl)ccc12 (stereo not given)
active: Potency ([1]; tumour line A) 15800 nM
inactive: Potency (Tov112D) | activity, negative = cell killing [1, 8] 3.03% | Potency (astro)

NNCCc1ccccc1
inactive: Potency (Tov112D) | Potency (astro)

Cc1cnc(NC(=O)C2=C(O)c3ccccc3S(=O)(=O)N2C)s1
inactive: Potency (Tov112D) | Potency (astro)

O=C(O)COCCN1CCN(C(c2ccccc2)c2ccc(Cl)cc2)CC1 (stereo not given)
inactive: Potency (Tov112D) | Potency (astro)

Nc1nc2ccc(OC(F)(F)F)cc2s1
inactive: activity, negative = cell killing [1, 8] 16.9% | Potency (astro)

COc1ccc2nc(S(=O)Cc3ncc(C)c(OC)c3C)[nH]c2c1 (stereo not given)
inactive: Potency (Tov112D) | activity, negative = cell killing [1, 5] -19.3% | Potency (astro) | max response [2] 14.6%

N=c1nc(N2CCCCC2)cc(N)n1O
inactive: Potency (Tov112D) | Potency (astro)

c1ccc([C@H]2CN3CCSC3=N2)cc1
inactive: Potency (Tov112D) | Potency (astro)

OC(CCN1CCCCC1)(c1ccccc1)C1CC2C=CC1C2 (stereo not given)
inactive: Potency (Tov112D) | activity, negative = cell killing [1, 5] -6.31% and -18.3% | activity, negative = cell killing [1, 8] -5.16% | Potency (astro)

COc1cc(Nc2ncc3c(n2)-c2ccc(Cl)cc2C(c2c(F)cccc2OC)=NC3)ccc1C(=O)O
inactive: Potency (Tov112D) | Potency [4]
